Screening results from PubChem.
MEKK2mut PB1 HTS: signal of MEK5 binding to mutant human MEKK2 PB1 domain | bead flow cytometry, Alexa488-MEK5 binding to MEKK2 mutant | percent response, % at 10 µM | 290,000 tested, 0.35% active; in the data active = percent response above about 24%, passing the limit was not always enough
MEKK3 PB1 HTS: modulators (inhibitors or enhancers) of MEK5 binding to human MEKK3 PB1 domain. binding response (% of control), % at 10 µM. 290,000 tested, 1.4% active. bead-based flow cytometry, Alexa488-MEK5 binding to MEKK3; actives lie on both sides; 0 = blocked by unlabeled MEK5, 100 = vehicle;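 active = binding response more than 3 SD above or below the average of its plate-row segment, actives on both sides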;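 note: Alexa488 bead fluorescence after subtracting the streptavidin-only scavenger bead signal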
Target sequence (Q99759 whole entry, looked up, the tested form may be a part): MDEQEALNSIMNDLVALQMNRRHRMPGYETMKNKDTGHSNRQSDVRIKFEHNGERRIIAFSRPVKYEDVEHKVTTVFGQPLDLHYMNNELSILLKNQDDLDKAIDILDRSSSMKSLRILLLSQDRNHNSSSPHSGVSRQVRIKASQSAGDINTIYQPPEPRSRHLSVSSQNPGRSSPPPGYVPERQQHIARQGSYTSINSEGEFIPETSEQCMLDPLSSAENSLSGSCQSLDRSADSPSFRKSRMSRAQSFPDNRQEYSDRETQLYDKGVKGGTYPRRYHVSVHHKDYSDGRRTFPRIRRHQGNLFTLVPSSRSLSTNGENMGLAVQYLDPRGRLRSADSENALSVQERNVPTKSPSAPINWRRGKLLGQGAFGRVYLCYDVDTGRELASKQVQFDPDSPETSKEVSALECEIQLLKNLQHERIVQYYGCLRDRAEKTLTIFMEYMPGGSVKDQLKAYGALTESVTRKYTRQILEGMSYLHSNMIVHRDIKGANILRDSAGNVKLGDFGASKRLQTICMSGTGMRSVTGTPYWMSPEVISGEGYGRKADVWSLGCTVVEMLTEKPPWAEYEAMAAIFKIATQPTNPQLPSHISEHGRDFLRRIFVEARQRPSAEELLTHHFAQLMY
MEKK2 WT-MEK5: raises or lowers MEK5 binding to wildtype human MEKK2 PB1 domain; Q9Y2U5; bead flow cytometry, Alexa488-MEK5 binding to MEKK2 WT; actives lie on both sides; binding response (% of control), % at 10 µM; 290,000 tested, 1.1% active; AID 1531; in the data active = binding response below about 67% or above about 130%
Pf gamet viab: kills late stage P. falciparum gametocytes | P. falciparum stage V gametocytes, ATP luminescence, 24 h | inhibition, % at 10.9 µM | 150,000 tested, 0.065% active | AID 743093;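 active = inhibition above the mean plus 3 SD of compounds within the control limits, set per campaign, cut at about 38% in these data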;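 note: 0% = DMSO wells and 100% = medium only without gametocytes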
Arbovirus inh: arbovirus infection inhibition; arbovirus infection cell-based antiviral screen; inhibition, % at 10 µM; 200,000 tested, 0.37% active; AID 1251; in the data active = inhibition above about 30%
MEKK2wt confirm: raises or lowers MEK5 binding to wildtype human MEKK2, retest; shares compounds with MEKK3 PB1 HTS; 5,900 tested, 2.4% active; binding response (% of control), % at 10 µM; bead flow cytometry, Alexa488-MEK5 binding to MEKK2 WT; actives lie on both sides; AID 1892; in the data active = binding response below about 16% or above about 210%; inactive = in between
MEKK2mut confirm: signal of MEK5 binding to mutant human MEKK2, retest | shares compounds with MEKK3 PB1 HTS | bead flow cytometry, Alexa488-MEK5 binding to MEKK2 mutant | percent response, % at 10 µM | 5,900 tested, 2% active; in the data active = percent response mostly above about 71%, no sharp cut-off; inactive = mostly below about 38%;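 note: higher means compound restores mutant binding toward wildtype level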
MEKK3-MEK5 inh: MEKK3-MEK5 PB1 inhibition, single concentration confirmation; binding response (% of control), % at 10 µM; bead flow cytometry, Alexa488-MEK5 binding to MEKK3; stronger effect = lower value; shares compounds with MEKK3 PB1 HTS; 5,900 tested, 1.8% active;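 active = binding response below 72% of control, or above a set upper limit, though filed actives all read lower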;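 note: 100% = DMSO only wells and 0% = binding blocked by excess unlabeled MEK5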
Starred values were filed as active, the others as inactive; · = no result shown; [ ] = another dose, or the depositor's remark. Compounds with a hit are over-represented: about 2.4% of the library has one in this group of screens.

SMILES	MEKK2mut PB1 HTS	MEKK3 PB1 HTS	MEKK2 WT-MEK5	Pf gamet viab	Arbovirus inh	MEKK2wt confirm	MEKK2mut confirm	MEKK3-MEK5 inh
COc1ccc(S(=O)(=O)N(C)CC(=O)NCCN2CCOCC2)cc1Cl	0	95	101	·	·	·	·	·
COc1cc(NC(=S)N2CCCC(CO)C2)c(OC)cc1Cl (centres undefined)	2	100	97	·	2	·	·	·
Nc1ccc(C23CC4CC(CC(CO)(C4)C2)C3)cc1	1	103	102	·	-6	·	·	·
CCOC(=O)N1CCC(Nc2nc3ccccc3n3cnnc23)CC1	-43	0.0*[inhibitor]	0.0*[inhibitor]	·	1	97	-4	99
CCN1/C(=C/c2ccc3cc(C)ccc3[n+]2C)Sc2ccc3sccc3c21	·	0.0*[inhibitor]	·	-14	-31	7.0*[inhibitor]	-33	31*
CC(C)(C)c1ccc(-c2c(C#N)c(N)nc3c2CCCC3)s1	7	107	107	·	12	·	·	·
O=C(O)c1ccccc1O	3	83	100	·	3	·	·	·
Cc1ccc(N(CC(=O)N2CCN(c3ccc(F)cc3)CC2)S(=O)(=O)c2c(C)noc2C)cc1	4	102	100	·	·	·	·	·
CN1CCN(C2=Cc3ccccc3Sc3cc(F)c(Cl)cc32)CC1	10	99	134*	·	-37	163	30	103
COC(=O)C1CCN(C(=O)CN2C(=O)NC(CCc3ccccc3)C2=O)CC1 (centres undefined)	9	122*	124	4	5	99	-1	103
CN(CCO)c1cc(N2CCCCC2)c2nonc2c1[N+](=O)[O-]	-1	119	106	1	14	·	·	·
CC(NC(=O)/C=C/c1cnc2ccccc2n1)C12CC3CC(CC(C3)C1)C2 (centres undefined)	0	134*	102	·	-17	97	0	104
Cc1cccc(C)c1NC(=O)c1sc(Cl)nc1C	3	104	107	-12	-1	·	·	·
CCOC(=O)CSC1=C(C#N)C(c2sccc2C)C(C(C)=O)=C(C)N1 (centres undefined)	-4	97	96	·	11	·	·	·
NC(=O)COC(=O)c1ccccc1OCc1ccccc1Cl	457*	125	640*	3	8	102	3	103
Cc1nc(P(=O)(c2ccccc2)c2ccccc2)c(N2CCOCC2)o1	9	131*	123	2	4	91	-7	94
O=C(CSc1nc2c(sc3ccccc32)c(=O)n1CCCN1CCCC1)NCc1ccccc1	4	101	113	·	-31	·	·	·
CC1=[N+](C)c2ccc3ccccc3c2C1(C)C	71*	89	·	11	-13	88	5	91
COc1ccc(S(=O)(=O)NCc2ccc3c(c2)cc(C)n3C)cc1	1	93	85	·	2	·	·	·
Cc1csc(N2CCN(c3cc4nc(-c5ccncc5)[nH]c4cc3Cl)CC2)n1	1	99	95	·	·	·	·	·
C#CCOCCOCCOCCNc1nc(N2CCN(C(=O)[C@H](CCCCN)n3cc([C@@H](N)C(C)CC)nn3)CC2)nc(N2CCN(C(=O)[C@H](Cc3ccc(O)cc3)n3cc([C@@H](N)CC(C)C)nn3)CC2)n1 (some centres undefined)	43	110	158*	·	-4	135	22	107
c1ccc(CCNCCCOc2cccc3ccccc23)cc1	33*	118	161*	-3	·	151	37	108
O=C(N/N=C/c1cc([N+](=O)[O-])ccc1N1CCCCCC1)c1ccccn1	-7	97	94	9	-11	·	·	·
Cc1csc2ncc(C(=O)NCCC(c3ccccc3)c3ccccc3)c(=O)n12	27	130*	123	-6	·	101	3	97
Clc1ccc(-n2c(SCc3nc4ccccc4[nH]3)nnc2-c2ccncc2)cc1	5	101	104	9	3	·	·	·
O=C(O)c1cc2cccc(S(=O)(=O)N3CCCCC3)c2cc1O	-3	99	98	·	·	·	·	·
CC(=O)c1c(C)[nH]c(C(=O)NC2=NCCS2)c1C	-14	2.0*[inhibitor]	3.0*[inhibitor]	·	-4	1.0*[inhibitor]	-29	2.0*
